Measured values as given in the supplement of paper PMC12669032.
A number with no mark means an inactive call.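 How the source made its calls: active = AUC reduced over 20% with Padj below 0.05 in at least 2 of 3 replicates; inactive = otherwise.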

Experiments:
Roseburia intestinalis = test: growth AUC relative to DMSO control (median of replicates) (fraction); higher = more growth (less inhibition), active = hit call of the paper; conditions: 20 µM; 24 h
In short: (§1)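 Gut bacterial monocultures in mGAM were treated with 20 µM compound (1% DMSO) and grown anaerobically at 37 °C in round-bottom 96-well plates from OD600 0.05. OD600 was read hourly for 24 h, with the minimum OD set to 0. Area under the growth curve was normalised to the plate median of solvent-only wells, or to row and column medians on the industrial chemical plate. Each value is the median of three biological replicates, each grown on a separate day.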

Streptococcus salivarius = test: as above; conditions: 20 µM; 24 h
In short: as §1

| SMILES | growth AUC (Roseburia intestinalis) | growth AUC (Streptococcus salivarius) |
| --- | --- | --- |
| O=C1C[C@@H]2OCC=C3CN4CC[C@]56c7ccccc7N1[C@H]5[C@H]2[C@H]3C[C@H]46 | 0.998 | 0.968 |
| CCC(C)(c1ccc(O)cc1)c1ccc(O)cc1 | 0.947 | 0.96 |
| C/C(=N/Nc1nc(C)cc(C)n1)c1ccccc1C | 0.715 (active) | 0.999 |
| Oc1ccc(Cc2ccc(O)cc2)cc1 | 0.999 | 0.966 |
| CN1CSC(=S)N(C)C1 | 1.03 | 0.983 |
| c1ccc2c(c1)ccc1c3ccccc3sc21 | 0.964 | 1.05 |
| COc1cc(OC)nc(NC(=O)NS(=O)(=O)c2ncccc2C(=O)N(C)C)n1 | 1.01 | 0.975 |
| CSc1nc(NC(C)C)nc(NC(C)C)n1 | 1.02 | 1.03 |
| Oc1ccccc1Cl | 0.965 | 1.01 |
| Oc1c(Cl)c(Cl)cc(Cl)c1Cl | 0.978 | 0.869 |
| CC(=O)CC(c1ccc(Cl)cc1)c1c(O)c2ccccc2oc1=O (configuration not stated) | 1.04 | 0.987 |
| c1ccc2c(c1)cc1ccc3cccc4ccc2c1c34 | 1.13 | 1.06 |
| O=C(Cc1ccccc1)N/C(=N\OCC1CC1)c1c(C(F)(F)F)ccc(F)c1F | 0.976 | 0.968 |
| CNC(=O)O/N=C(\C)C(C)S(C)(=O)=O (configuration not stated) | 0.95 | 0.972 |
| CCOP(=O)(OCC)ON1C(=O)c2cccc3cccc(c23)C1=O | 0.9 | 1.03 |
| O=P(OCCCl)(OCCCl)OCCCl | 0.928 | 1.03 |
| Nc1cc(Cl)cc(Cl)c1 | 1.07 | 1.01 |
| COc1ccc(C(c2ccc(OC)cc2)C(Cl)(Cl)Cl)cc1 | 0.987 | 0.992 |
| COP(=O)(OC)O/C(=C/Br)c1ccc(Cl)cc1Cl | 1.02 | 1 |
| O=C(O)C1(O)c2ccccc2-c2ccc(Cl)cc21 (configuration not stated) | 0.991 | 0.982 |
| CCCN(CCC)c1c([N+](=O)[O-])cc(C(F)(F)F)cc1[N+](=O)[O-] | 1 | 1.04 |
| Nc1cc(Cl)cc(C(=O)O)c1Cl | 1.04 | 1.02 |
| CN(C)C(=O)C(c1ccccc1)c1ccccc1 | 0.964 | 0.995 |
| O=C(O)C(F)(F)C(F)(F)C(F)(F)C(F)(F)C(F)(F)C(F)(F)C(F)(F)C(F)(F)F | 0.975 | 0.998 |
| Cc1cc(C2CC2)nc(Nc2ccccc2)n1 | 0.947 | 1.03 |
| Cc1c(COC(=O)[C@@H]2[C@H](/C=C(\Cl)C(F)(F)F)C2(C)C)cccc1-c1ccccc1 | 0.924 | 0.949 |

| SMILES | growth AUC (Roseburia intestinalis) | growth AUC (Streptococcus salivarius) |
| --- | --- | --- |
| COC(=O)C1(O)c2ccccc2-c2ccccc21 | 1 | 1 |
| CCNc1nc(NC(C)C)nc(SC)n1 | 1.02 | 0.973 |
| N#Cc1nn(-c2c(Cl)cc(C(F)(F)F)cc2Cl)c(N)c1C(F)(F)F | 0.698 (active) | 0.539 (active) |
| Clc1ccc(C(c2ccc(Cl)cc2)C(Cl)Cl)cc1 | 0.923 | 0.99 |
| ClCC1C(CCl)C2(Cl)C(Cl)=C(Cl)C1(Cl)C2(Cl)Cl (configuration not stated) | 0.996 | 0.981 |
| Clc1ccc(C(c2ccc(Cl)cc2)C(Cl)(Cl)Cl)cc1 | 0.941 | 0.897 |
| CCCCCCCCSC(=O)Oc1cc(Cl)nnc1-c1ccccc1 | 1.06 | 0.963 |
| Clc1ccccc1Cl | 0.968 | 1.07 |
| COc1cc(OC)nc(NC(=O)NS(=O)(=O)c2ncccc2C(F)(F)F)n1 | 1 | 1.01 |
| CON(C)C(=O)Nc1ccc(Br)c(Cl)c1 | 0.957 | 0.956 |
| CC(C)N1C(=O)c2ccccc2NS1(=O)=O | 1 | 0.978 |
| CC(C)(C)C(O)C(Cc1ccc(Cl)cc1Cl)n1cncn1 (mixture of isomers) | 0.918 | 0.974 |
| CO/N=C(/C(=O)OC)c1ccccc1COc1ccccc1C | 0.97 | 0.97 |
| CCOP(=S)(OCC)Oc1cc(C)nc(N(CC)CC)n1 | 0.941 | 1 |
| CC1(C)CCC(Cc2ccc(Cl)cc2)C1(O)Cn1cncn1 (configuration not stated) | 0.943 | 1 |
| FC(F)C(F)(F)OCC(Cn1cncn1)c1ccc(Cl)cc1Cl (configuration not stated) | 0.956 | 0.996 |
| O=C(Nc1ccccc1)N(Cc1ccc(Cl)cc1)C1CCCC1 | 0.991 | 0.994 |
| CCOP(=S)(OCC)SCCSCC | 1.02 | 1.01 |
| NC(=S)c1c(Cl)cccc1Cl | 1 | 0.943 |
| N#Cc1c(Cl)c(Cl)c(Cl)c(C#N)c1Cl | 0.939 | 0.88 |
| CO/C=C(/C(=O)OC)c1ccccc1COc1cccc(C(F)(F)F)n1 | 0.989 | 0.999 |
| COC(=O)c1sccc1S(=O)(=O)NC(=O)Nc1nc(C)nc(OC)n1 | 0.947 | 0.859 |
| CCCCCCCCCCCCC1=C(OC(C)=O)C(=O)c2ccccc2C1=O | 0.772 | 0.957 |
| CC1COC(Cn2cncn2)(c2ccc(Oc3ccc(Cl)cc3)cc2Cl)O1 (configuration not stated) | 0.823 | 0.962 |
| CCS(=O)(=O)Oc1ccc2c(c1)C(C)(C)CO2 | 1.04 | 1.03 |
| CSc1nnc(C(C)(C)C)c(=O)n1N | 1.06 | 1.01 |

| SMILES | growth AUC (Roseburia intestinalis) | growth AUC (Streptococcus salivarius) |
| --- | --- | --- |
| N#Cc1c(Cl)cccc1Cl | 1.07 | 0.951 |
| COP(=S)(NC(C)C)Oc1ccc(C)cc1[N+](=O)[O-] (configuration not stated) | 1.01 | 1.02 |
| CC[C@H](C)[C@H]1O[C@]2(C=C[C@@H]1C)C[C@@H]1C[C@@H](C/C=C(\C)[C@@H](O[C@H]3C[C@H](OC)[C@@H](O[C@H]4C[C@H](OC)[C@@H](NC)[C@H](C)O4)[C@H](C)O3)[C@@H](C)/C=C/C=C3\CO[C@@H]4[C@H](O)C(C)=C[C@@H](C(=O)O1)[C@]34O)O2.O=C(O)c1ccccc1 | 0.0307 (active) | 0.798 (active) |
| Nc1nc(N)[nH]c(=O)n1 | 0.981 | 1 |
| COCc1c(F)c(F)c(COC(=O)[C@@H]2[C@@H](C=C(Cl)Cl)C2(C)C)c(F)c1F | 0.979 | 0.986 |
| CCCN(CC)CC1COC2(CCC(C(C)(C)C)CC2)O1 (configuration not stated) | 1.03 | 0.96 |
| Cc1cccc(C)c1N(Cn1cccn1)C(=O)CCl | 0.935 | 0.999 |
| CCCSP(=S)(OCC)Oc1ccc(Cl)cc1Cl (configuration not stated) | 1.08 | 0.973 |
| O=S1OCC2C(CO1)C1(Cl)C(Cl)=C(Cl)C2(Cl)C1(Cl)Cl (configuration not stated) | 0.988 | 0.977 |
| OCC(O)CCl (configuration not stated) | 1.02 | 1 |
| CCOC(=O)C(Cl)Cc1cc(-n2nc(C)n(C(F)F)c2=O)c(F)cc1Cl (configuration not stated) | 1.03 | 1.03 |
| CC1=NNC(=O)N(/N=C/c2cccnc2)C1 | 1.01 | 1.04 |
| Nc1c(Cl)cc([N+](=O)[O-])cc1Cl | 0.925 | 0.956 |
| ClC(Cl)=C(c1ccc(Cl)cc1)c1ccc(Cl)cc1 | 0.945 | 0.965 |
| ClC1=C(Cl)[C@]2(Cl)[C@@H]3[C@@H]4C[C@@H]([C@H]5O[C@@H]45)[C@@H]3[C@@]1(Cl)C2(Cl)Cl | 1 | 1.03 |
| CCS(=O)(=O)CCSP(=O)(OC)OC | 1.06 | 0.957 |
| CC(C)N(C(=O)SCC(Cl)=C(Cl)Cl)C(C)C | 1.01 | 0.996 |
| Oc1ccc(Cl)cc1 | 0.972 | 0.984 |
| CCC(CC)Nc1c([N+](=O)[O-])cc(C)c(C)c1[N+](=O)[O-] | 0.897 | 0.959 |
| CN(C)c1nc(=O)n(C2CCCCC2)c(=O)n1C | 1.02 | 1.01 |
| CCCCc1c(C)nc(NCC)nc1OS(=O)(=O)N(C)C | 1.03 | 1.02 |
| O=[N+]([O-])c1cc(Cl)ccc1Cl | 0.931 | 0.981 |
| CNC(=O)O/N=C(\C)C(C)S(C)=O (configuration not stated) | 0.991 | 0.96 |
| CCOC(=O)CCN(SN(C)C(=O)Oc1cccc2c1OC(C)(C)C2)C(C)C | 1.02 | 0.998 |
